Values without a mark were called inactive. The source made the active and inactive calls. Calls come from the whole dose curve; as a rule, active = well fitted curve in the direction sought with a large enough effect in the repeat runs; inconclusive = weak or mixed curves; inactive = flat fitted curve, though single readings scatter.
Experiment: qHTS assay to test for compound auto fluorescence at 460 nm (blue) in HepG2 cell free culture (AID 720685)
Settings: Cell-free culture medium, blue autofluorescence 405/460 nm; series mostly up to 91.3 µM
In short: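 Compound (23 nL) or DMSO pinned into cell-free MEM with 10% FBS; blue fluorescence read at 405/460 nm excitation/emission, expressed as auto-fluorescence equivalency to triamterene.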
With `CCCCc1ccc(O)cc1` the outcome was “inactive”. With `CC(=O)[C@H]1CC[C@H]2[C@@H]3CC[C@H]4C[C@H](O)CC[C@]4(C)[C@H]3C(=O)C[C@]12C` the outcome was “inactive”. For `O=NN1CCN(N=O)CC1`, the outcome was “inactive”. For `ClCCOCOCCCl`, the outcome was “inactive”. In the case of `COc1cccc2c1cc([N+](=O)[O-])c1c(C(=O)O)cc3c(c12)OCO3`, the outcome was “inactive”. In the case of `N#CCBr`, the outcome was “inactive”. For `C[C@H]1CCC[C@H](O)CCCCCc2cc(O)cc(O)c2C(=O)O1`, the outcome was “inactive”. For `CC1=C(C(=O)Nc2ccccc2)S(=O)(=O)CCO1`, the outcome was “inactive”. With `CC(C)CC(N(C)C)C1(c2ccc(Cl)cc2)CCC1` (centres undefined) the outcome was “inactive”. In the case of `CC(=O)C(Cl)Cl`, the outcome was “inactive”. For `CC(COc1ccc(Oc2ccccc2)cc1)Oc1ccccn1` (centres undefined), the outcome was “inactive”. In the case of `CC(C)[N+](=O)[O-]`, the outcome was “inactive”. In the case of `CCOP(=S)(OCC)Oc1nc(Cl)n(C(C)C)n1`, the outcome was “inactive”. For `COC(=O)c1ccccc1S(=O)(=O)NC(=O)N(C)c1nc(C)nc(OC)n1`, the outcome was “inactive”. For `CCCCOC(=O)c1ccccc1N`, the outcome was “inactive”. With `[As]#[In]` the outcome was “inactive”. For `CCCCOP(=O)(O)OCCCC`, the outcome was “inactive”. In the case of `O=C(NCO)NCO`, the outcome was “inactive”. For `CCS(=O)(=O)CCSP(=O)(OC)OC`, the outcome was “inactive”. For `CNC(=O)O/N=C(\C)SC`, the outcome was “inactive”. With `CSc1nc(N=[N+]=[N-])nc(NC(C)C)n1` the outcome was “inactive”. For `[O]=[Cd]`, the outcome was “inactive”. In the case of `CCCSC(=O)Cl`, the outcome was “inactive”. With `CCS(=O)(=O)C(C)(C)S(=O)(=O)CC` the outcome was “inactive”. With `CCC/C(=N\OCC)C1=C(O)CC(CC(C)SCC)CC1=O` (centres undefined) the outcome was “inactive”. For `O=[N+]([O-])c1cccc2c([N+](=O)[O-])cccc12`, the outcome was “inactive”. In the case of `CC1=NNC(=O)N(/N=C/c2cccnc2)C1`, the outcome was “inactive”.

Experiment: qHTS assay to test for compound auto fluorescence at 535 nm (green) in HepG2 cell free culture (AID 720686)
Settings: Cell-free medium, green autofluorescence 485/535 nm; series mostly up to 91.3 µM
With `CCCCc1ccc(O)cc1` the outcome was “inactive”. For `O=NN1CCCCC1`, the outcome was “inactive”. In the case of `CC(=O)[C@H]1CC[C@H]2[C@@H]3CC[C@H]4C[C@H](O)CC[C@]4(C)[C@H]3C(=O)C[C@]12C`, the outcome was “inactive”. In the case of `ClCCOCOCCCl`, the outcome was “inactive”. In the case of `C[C@H]1CCC[C@H](O)CCCCCc2cc(O)cc(O)c2C(=O)O1`, the outcome was “inactive”. In the case of `CC1=C(C(=O)Nc2ccccc2)S(=O)(=O)CCO1`, the outcome was “inactive”. With `CC(C)CC(N(C)C)C1(c2ccc(Cl)cc2)CCC1` (centres undefined) the outcome was “inactive”. For `CC(=O)C(Cl)Cl`, the outcome was “inactive”. For `CC(COc1ccc(Oc2ccccc2)cc1)Oc1ccccn1` (centres undefined), the outcome was “inactive”. In the case of `CC(C)[N+](=O)[O-]`, the outcome was “inactive”. In the case of `CCOP(=S)(OCC)Oc1nc(Cl)n(C(C)C)n1`, the outcome was “inactive”. `COc1ccc2c(c1OC)CN1CCc3cc4c(cc3C1C2)OCO4` (centres undefined) gave a fluorescence, % of fluorescein control of 0.0175% [at 18.6 µM]. For `CCNc1nc(NC(C)C)nc(OC)n1`, the outcome was “inactive”. In the case of `COC(=O)c1ccccc1S(=O)(=O)NC(=O)N(C)c1nc(C)nc(OC)n1`, the outcome was “inactive”. For `C=CCC1=C(C)[C@@H](OC(=O)[C@@H]2[C@@H](C=C(C)C)C2(C)C)CC1=O`, the outcome was “inactive”. In the case of `CCCCOC(=O)c1ccccc1N`, the outcome was “inactive”. With `[As]#[In]` the outcome was “inactive”. For `CN1CCC(O)(c2ccc(F)cc2)C(C(=O)c2ccc(F)cc2)C1` (centres undefined), the outcome was “inactive”. For `CCCCOP(=O)(O)OCCCC`, the outcome was “inactive”. With `O=C(NCO)NCO` the outcome was “inactive”. For `CCS(=O)(=O)CCSP(=O)(OC)OC`, the outcome was “inactive”. In the case of `CNC(=O)O/N=C(\C)SC`, the outcome was “inactive”. With `CSc1nc(N=[N+]=[N-])nc(NC(C)C)n1` the outcome was “inactive”. For `O=C(CCN1CC1)OCC(CO)(COC(=O)CCN1CC1)COC(=O)CCN1CC1`, the outcome was “inactive”. In the case of `[O]=[Cd]`, the outcome was “inactive”. For `CCCSC(=O)Cl`, the outcome was “inactive”. With `CCS(=O)(=O)C(C)(C)S(=O)(=O)CC` the outcome was “inactive”. For `Nc1n[nH]c(N)n1`, the outcome was “inactive”. For `CCC/C(=N\OCC)C1=C(O)CC(CC(C)SCC)CC1=O` (centres undefined), the outcome was “inactive”. For `O=[N+]([O-])c1cccc2c([N+](=O)[O-])cccc12`, the outcome was “inactive”. For `CC1=NNC(=O)N(/N=C/c2cccnc2)C1`, the outcome was “inactive”. With `CCCCN(CCCCO)N=O` the outcome was “inactive”.
% is set by controls: 0 for no effect and ±100 for the full control effect.
